GoLoco inh red: inhibitors of human Gai1-RGS12 GoLoco interaction (red fluorophore); P63096; actives 0.44% (n = 230,000); Potency, µM (series often up to 61.6 µM), inactives show at the top dose activity, negative = inhibition, usual class: inhibitors; Gai1:RGS12 GoLoco peptide FP, rhodamine, 10 min; active = well fitted inhibition curve with a large enough effect, not every such curve was filed as active; inactive = no such curve, though single readings can be large or run the other way; note: potency is the fitted concentration of half-maximal effect; nearly all actives have a fitted effect of over 30% in size
Target sequence (P63096 whole entry, looked up): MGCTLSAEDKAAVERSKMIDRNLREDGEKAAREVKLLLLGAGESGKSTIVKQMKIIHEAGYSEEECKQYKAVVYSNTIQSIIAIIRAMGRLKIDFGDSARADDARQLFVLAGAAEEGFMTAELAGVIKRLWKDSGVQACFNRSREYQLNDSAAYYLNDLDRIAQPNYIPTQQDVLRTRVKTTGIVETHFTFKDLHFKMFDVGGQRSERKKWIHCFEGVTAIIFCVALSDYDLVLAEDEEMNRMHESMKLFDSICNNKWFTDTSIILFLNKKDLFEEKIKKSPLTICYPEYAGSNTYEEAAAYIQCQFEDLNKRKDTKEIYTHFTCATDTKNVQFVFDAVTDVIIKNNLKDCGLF
NPSR antagonist: blocks cAMP signaling of the human neuropeptide S receptor | actives 1% (n = 220,000) | AID 1461 | Potency, µM (highest dose often 38.3 µM), for the others: top-dose activity change, negative = inhibition, most hits filed as inhibitors | CHO-NPSR cells, cAMP TR-FRET, antagonist mode; active = well fitted curve in the direction sought with a large enough effect; inconclusive = small, poorly fitted or top-dose-only effect, or another doubt; inactive = no such curve, though single readings can be large; an effect the other way counts as inactive or inconclusive; note: potency is the fitted concentration of half-maximal effect; nearly all actives have a fitted effect of over 50% in size
FBPA coupling cs: inhibits coupling enzyme system, counter-screen for aldolase hits. coupling enzyme system counterscreen, AmpLite Red fluorescence. activity change, negative = inhibition, % at 58.2 µM, hits read low. actives 0.67% (n = 290,000); in the data active = activity change below about -30%
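Final compound at 57.5 uM, incubated 10 min at RT with coupling enzyme reagent (glyceraldehyde-3-phosphate), then 20 min with substrate and AmpLite Red detection. Fluorescence read at 525/598 nm; tests interference with the coupling assay, not aldolase inhibition.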
KDM4E inh: inhibitors of human JMJD2E histone demethylase. B2RXH2. JMJD2E catalytic domain, FDH-coupled NADH fluorescence (FDH is formaldehyde dehydrogenase). Potency, µM (highest dose often 57.1 µM), for inactives: top-dose activity change, negative = inhibition, hits mostly inhibitors. actives 1.6% (n = 230,000). AID 2147;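 note: potency is the fitted concentration of half-maximal effect; 0% = wells with enzyme and -100% = buffer wells without enzyme; nearly all actives have a fitted effect of over 50% in size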
Target sequence (B2RXH2 1-337 limits assumed): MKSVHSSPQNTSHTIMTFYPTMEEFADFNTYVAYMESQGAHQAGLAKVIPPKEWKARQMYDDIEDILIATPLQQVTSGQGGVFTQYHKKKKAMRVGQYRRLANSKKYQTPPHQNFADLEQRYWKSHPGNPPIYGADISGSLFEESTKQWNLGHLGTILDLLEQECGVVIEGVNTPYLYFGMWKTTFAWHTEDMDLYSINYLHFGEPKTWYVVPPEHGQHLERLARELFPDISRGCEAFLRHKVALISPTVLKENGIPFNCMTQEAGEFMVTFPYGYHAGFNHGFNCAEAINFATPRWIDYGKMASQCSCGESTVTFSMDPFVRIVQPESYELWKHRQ
ALDH1A1 block: inhibitors of human aldehyde dehydrogenase 1A1; Purified ALDH1A1, NADH fluorescence, propionaldehyde substrate; P00352; Potency, µM (highest dose often 75.3 µM), for inactives: top-dose activity, negative = inhibition, usual class: inhibitors; actives 7.3% (n = 220,000); AID 1030;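 note: potency is the fitted concentration of half-maximal effect; plate controls were no enzyme wells and a reference inhibitor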
Sfp PPTase inh: Sfp phosphopantetheinyl transferase inhibition; AID 1490; Potency, µM, for inactives: largest response in the series, negative = inhibition, usual class: inhibitors; actives 3.5% (n = 310,000); Q9F4F7; Biochemical Sfp PPTase activity, qHTS; active = well fitted curve in the direction sought with a large enough effect; inconclusive = small, poorly fitted or top-dose-only effect, or another doubt; inactive = no such curve, though single readings can be large; an effect the other way counts as inactive or inconclusive;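 note: the enzyme is Sfp with the accession as filed and its product quenches rhodamine fluorescence; potency is the fitted concentration of half-maximal effect; 0% = enzyme reaction without inhibitor and -100% = no enzyme wells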
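Step 1, compound plus 15 nM Sfp-PPTase, 15 min, room temperature. Step 2, add rhodamine-CoA (5 uM) and BHQ-2-YbbR (12.5 uM). Step 3, read 525/598 nm fluorescence at 0 and 30 min.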
* marks the source's active call; other numbers are inactive results; ? = inconclusive; · = not tested or not shown; [ ] = remark or other dose. Compounds with a hit are over-represented: about 8.5% of the library has one in this group of screens. Unless noted, calls come from the whole dose curve; as a rule, active = well fitted inhibition curve with a large enough effect (not every such curve was filed as active); inconclusive = small, poorly fitted or top-dose-only effect, or another doubt; inactive = no such curve, though single readings can be large or run the other way. Unless noted, % is set by controls: 0 for no effect and ±100 for the full control effect.

SMILES	GoLoco inh red	NPSR antagonist	FBPA coupling cs	KDM4E inh	ALDH1A1 block	Sfp PPTase inh
CCOc1ccc(Cl)cc1S(=O)(=O)N1CCC(C(=O)NCC2CCCO2)CC1 (stereo not drawn)	·	·	-1	·	·	13%
CCOC(=O)N1CCC(NC(=O)c2ccc(CS(=O)(=O)c3ccccc3C)o2)CC1	7%	?	-3	-2%	11µM*	-22%
O=C(NC(=S)N1CCCC1)c1ccccc1Cl	·	·	·	·	·	14%
Cc1ccc2nc(SCC(=O)NCc3ccco3)c(C#N)cc2c1	17%	?	1	4%	-8%	14%
O=C1CCCC=C1[C@H](O)CCCCBr	·	·	3	·	-4%[13.5 µM]	1%
Cn1c(NN)nc2sc3c(c2c1=O)CC(C)(C)OC3	8%	7%[46.1 µM]	-4	-4%	-25%	?
O=C(NCc1nc(-c2ccc(C(F)(F)F)cc2)no1)Nc1ccc(OC(F)(F)F)cc1	9%	6%	-5	-1%	·	28%
COCCn1c(SCC(=O)N2CCCc3ccccc32)nc2cccnc21	7%	-9%[46.1 µM]	-8	8%	3.2µM*	16%
COc1ccc(CCNC(=O)CSc2ccc(-c3ccco3)nn2)cc1OC	2%	8%	-1	-10%	?	?
Cc1nc2ccc(NC(=O)Cc3c(F)cccc3Cl)cc2s1	9%	6%	-1	6%	·	12%
O=c1c2ccccc2nc(-c2ccco2)n1Cc1ccccc1	23%	-18%[46.1 µM]	3	4%	?	-11%
Cc1ccc(S(=O)(=O)Oc2ccc3c(c2)O/C(=C\c2cccnc2)C3=O)cc1	4%	-26%[46.1 µM]	-2	1%	11µM*	3%
Cc1ccc(N/C=C2/Sc3ccccc3NC2=O)cc1	10%	-1%	1	-3%	22µM*	0%
Cc1nn(CCc2nc(-c3ccco3)cs2)c2[nH]c(=O)cc(C(F)(F)F)c12	4%	-28%[46.1 µM]	7	?	2.5µM*	?
C/C(=N\NC(=S)Nc1cc(S(=O)(=O)N2CCOCC2)ccc1Cl)c1ccccc1F	4%	-4%	0	-13%	-9%	-23%
CCOC(=O)CC(NC(=O)c1cccc2c1C(=O)N(Cc1cccnc1)C2)c1ccc(OC(C)C)cc1 (stereo not drawn)	3%	-50%	0	-20%	?	-7%
COc1ccc(-n2c(=O)c(CCc3ccccc3)nc3cnc(N4CCOCC4)nc32)cc1	3%	·	2	·	?	16%
CC(=O)N(Cc1ccco1)C1(C(=O)NC2CCCC2)CCCCC1	2%	-3%[46.1 µM]	5	5%	-8%	16%
C=CCSc1n[nH]c(-c2ccc(OCCC)cc2)n1	4%	-2%[46.1 µM]	-1	-8%	-4%	-7%
COc1ccccc1CNC(=O)CCS(=O)(=O)c1cccc2nonc12	-8%	-14%[46.1 µM]	-6	2%	18µM*	8%
CCOC(=O)c1c(NC(=O)c2cc(CC(C)C)on2)sc(C(C)=O)c1C	5%	-3%[46.1 µM]	1	-23%	?	-12%
O=c1oc2cc(O)ccc2c2oc3cc(O)ccc3c12	10%	-24%	-1	?	?	-19%
O=c1c(O)c(-c2cccc(O)c2)oc2ccccc12	-11%	·	-2	?	?	45µM*
Cc1ccc(NC(=S)N2CCCCC2)cc1C	4%	5%	-1	-1%	·	18%
Cc1[nH][nH]c(=O)c1C(c1ccc(-c2ccc(F)cc2)o1)c1c(C)[nH][nH]c1=O	0%	21%	-37*	31%	25µM*	?
SMILES	GoLoco inh red	NPSR antagonist	FBPA coupling cs	KDM4E inh	ALDH1A1 block	Sfp PPTase inh
Cc1cc(S(=O)(=O)N2CCCOC2CNC(=O)C(=O)NCc2ccco2)ccc1F (stereo not drawn)	2%	9%	5	2%	10µM*	14%
COc1ccc(S(=O)(=O)Nc2ccccn2)cc1	·	·	0	·	·	12%
O=C(CSc1ccc2nnc(-c3cccnc3)n2n1)Nc1ccc(F)cc1F	·	·	·	·	·	5%
COc1c(O)cnn(-c2ccccc2)c1=O	-2%	16%	1	-10%	·	11%
CC(C)N(C(=O)CSc1nc2ccccc2n1-c1ccccc1)C(C)C	30%	?	·	1%	?	79µM*
C[C@@H](C(=O)NCCc1c[nH]c2ccccc12)[C@H]1C[C@]1(C)[C@H](NC(=O)OCc1ccccc1)c1ccccc1	4%	-56%	-4	-3%	10µM*	11%
Cc1ccccc1-c1ccc(Nc2ccc(N3CCOCC3)cc2)nn1	39%	?	-12	-29%	8.9µM*	?
Cc1ccc(N2C(=O)C3C(C2=O)C2C=CC3C23CC3)c([N+](=O)[O-])c1 (stereo not drawn)	2%	5%	1	6%	2.5µM*	14%
Clc1ccc(OCc2nn3c(-c4ccco4)nnc3s2)cc1	78%	?	1	-3%	22µM*	?
Cc1c(C(=O)C(=O)N2CCCc3ccccc32)c2ccccc2n1C	-2%	-17%[46.1 µM]	-10	-2%	-13%	-8%
C=CC(=O)OCCCCCCOC(=O)C=C	1%	·	·	·	2µM*	·
NC(=O)[C@H]1CCCN1C(=O)[C@H](Cc1cnc[nH]1)NC(=O)[C@@H]1CCC(=O)N1	·	·	2	·	·	-14%
CC(=O)N(C1=C(N)C(=O)c2ccccc2C1=O)c1ccccc1	·	·	-34*	·	·	13%
CCOC(=O)C1(CC/C(C)=N\NC(N)=O)CC(C)(C)OC1=O (stereo not drawn)	5%	42%	4	-6%	8%	9%
CCn1c(SCC(=O)N2CCCC2)nnc1-c1ccc(N)cc1	-8%	13%[46.1 µM]	6	-5%	1%	-10%
O=C1/C(=C/c2cccs2)SC(=S)N1CCCC(=O)N(CCO)c1ccccc1	·	·	2	·	·	-10%
CCC1CCC2(CC1)NNC(=S)NN2	-3%	9%[46.1 µM]	-1	?	7.5µM*	56µM*
COc1ccc(NC(=O)N2CC[C@@]3(CCCN(C(=O)c4cccc(F)c4)C3)C2)cc1	11%	·	0	·	18µM*	18%
Cc1ccc(CN2CCN(/N=C/c3ccc(C)s3)CC2)cc1	0%	5%	2	5%	-1%	-12%
CCOc1ccccc1CNC(=O)c1cn(C)c(=O)c2c1c1ccccc1n2C	-5%	-24%	-5	?	-14%	9%
O=[N+]([O-])c1ccc(O)c(-c2nn[nH]n2)c1	9%	-10%[46.1 µM]	-15	0.4µM*	1%	-18%
Cc1nc2sccn2c1-c1csc(NCc2ccccc2)n1	16%	-28%[46.1 µM]	-4	-19%	11µM*	-16%
Cc1ccccc1/C=C/C1=NCCN1	-6%	2%[46.1 µM]	·	18µM*	?	·
Cc1cccnc1NC(=S)NCCc1ccccc1	-35%	-41%	1	?	?	40µM*
CCN1C(=O)[C@H]2[C@H]3[C@H](O)[C@H](O)C/C(=N/OCC(C)C)[C@@H]3CC[C@@H]2C1=O	·	·	-1	·	9%[13.5 µM]	3%
CC(SC#N)C(=O)C12CC3CC(CC(C3)C1)C2 (stereo not drawn)	5%	13%	1	-2%	8.9µM*	-2%

High-throughput results (PubChem BioAssay)
